# Bioassay records from PubChem BioAssay.
# An excerpt weighted towards active compounds, which were near 2.9% of everything screened.
# CF NFkB block = blocks PAF-induced NF-kB reporter in cystic fibrosis cells. inhibition, % at 5 µM. 360,000 tested, 0.86% active. KKLEB NF-kB-GFP reporter, GFP fluorescence overnight. AID 588850;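 active = at least 50% inhibition at 5 µM, scaled per plate between neutral and stimulator controls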;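 also: PAF is a Pseudomonas aeruginosa culture filtrate used as stimulus; plate controls were PAF-stimulated DMSO wells for no effect and unstimulated DMSO wells for full effect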
# LMP1 NFkB inh = reduces LMP1-driven NF-kappaB luciferase signal | LMP1-induced NF-kappaB luciferase reporter cells, luminescence | inhibition, % at 12.5 µM | 350,000 tested, 0.69% active; in the data active = inhibition above about 41%; inconclusive = no clear call, values can overlap the other calls;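 also: 0% = neutral control wells and 100% = reference inhibitor control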
# KKLEB cytotox = CF airway cell cytotoxicity counter-screen; AID 602141; 360,000 tested, 0.36% active; activity change (cytotoxicity), % at 5 µM; KKLEB CF airway cells viability, ATPlite luminescence, overnight; stronger effect = lower value; cells stimulated with P. aeruginosa culture filtrate;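 active = corrected activity change at or below -50% at 5 µM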
# Shn3 3UTR inh = reduces Shn3 3'UTR luciferase signal in osteoblasts | Clone20 osteoblast Shn3 3'UTR firefly luciferase, 24 h | inhibition, % at 12.5 µM | 360,000 tested, 0.52% active | AID 588674;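 active = mean inhibition of at least 75% with every replicate also reaching 75%; inconclusive = mean inhibition at least 75% but some replicate below; inactive = mean inhibition below 75%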;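 also: 0% = median of neutral control wells and 100% = pilot-screen positive control compound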
# TRPM1 prom inh = reduces MITF-dependent TRPM1 promoter luciferase signal | SK-MEL-5 TRPM1 promoter luciferase, 24 h | inhibition, % at 12.5 µM | 330,000 tested, 0.83% active;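 active = mean inhibition across replicates of 60% or more, whatever share of single replicates reaches that level; inconclusive = some that reach 60%, reason not given; inactive = mean inhibition across replicates below 60%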
# Peg3 prom inh-1 = inhibitors of Peg3 promoter; HeLa PEG-Prom luciferase reporter, luminescence, overnight; inhibition, % at 20 µM; 360,000 tested, 1.7% active; AID 588405;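 active = inhibition of at least 50% at 20 µM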
# Peg3 prom inh-2 = Peg3 promoter inhibition confirmation; shares compounds with Peg3 prom inh-1; 1,300 tested, 84% active; HeLa PEG-Prom luciferase reporter, luminescence, overnight; AID 602417; inhibition, % at 20 µM;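 active = at 20 µM dose, 40% or more inhibition averaged across four replicates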
# Starred values were filed as active, the others as inactive; ? = inconclusive; · = no result shown.
SMILES,CF NFkB block,LMP1 NFkB inh,KKLEB cytotox,Shn3 3UTR inh,TRPM1 prom inh,Peg3 prom inh-1,Peg3 prom inh-2
CCCC(=O)NC(c1ccc(OC)cc1)c1ccc2cccnc2c1O (centres undefined),10,70*,-18,92*,73*,55*,71*
CCN(CC)S(=O)(=O)c1ccc(N2CCOCC2)c(NC(=O)c2[nH]c(C)c(C(C)=O)c2C)c1,-149,16,8,-40,11,-33,·
Cc1ccnc(SCC(=O)c2cccc([N+](=O)[O-])c2)n1,5,-6,-1,-11,-13,-9,·
O=C(NCCCCc1ccccc1)c1cccc(NC(=O)C2CCCC2)c1,-18,1,3,15,9,0,·
CCOc1ccc2c(ccc(/C=C/c3cc(C)c4cccnc4c3O)[n+]2C)c1,43,0,-5,87*,75*,101*,84*
Cc1csc(NC(=O)c2ccc(N3CCCC3=O)cc2)n1,20,69*,1,39,43,64*,46*
O=C(c1ccc(Cl)cc1)N1CCN(c2ccc([N+](=O)[O-])c(NCc3cccnc3)c2)CC1,5,6,0,19,9,55*,49*
Oc1cccc(C(Nc2nccs2)c2ccc3cccnc3c2O)c1 (centres undefined),-4,51*,-5,91*,48,56*,85*
Cc1ccc(C(C[N+](=O)[O-])Sc2ccc(N)cc2)cc1 (centres undefined),-11,4,-3,·,68*,106*,97*
CC(=O)OCn1ncc(N2CCOCC2)c(Br)c1=O,20,-5,-2,-4,7,7,·
Cc1ccc(-n2cc(CNCCCn3ccnc3C)c(-c3ccc(F)cc3)n2)cc1,24,-54,-19,82,72*,112*,98*
COc1cc(C(=O)NCCc2c[nH]c3ccccc23)ccc1OCc1c(C)noc1C,-6,3,5,-11,-1,63*,18
O=C(NC(c1ccc(F)cc1)c1ccc2ccccc2n1)C1CCN(Cc2cccc(C(F)(F)F)c2)CC1 (centres undefined),38,·,-25,58,·,78*,85*
O=C(Nc1ccc2ccccc2c1)c1cnccn1,-4,-5,-9,-60,-29,-201,·
Cc1cc(C)cc(NS(=O)(=O)c2ccc3c(c2)c(=O)n(C)c(=O)n3C)c1,33,25,5,?,60,54*,70*
CCCCCc1cc(=O)oc2c(C(CCN3CCN(c4ccccc4)CC3)c3ccc(N(C)C)cc3)c(OC)cc(OC)c12 (centres undefined),27,8,-3,64,3,2,·
Cc1cc(C(=O)COC(=O)c2ccccc2O)c(C)n1CC1CCCO1 (centres undefined),31,87*,-22,83,84*,85*,92*
CN1CCC(N(C)C(=O)/C=C/c2cn(-c3ccccc3)nc2-c2cccs2)CC1,11,-43,-11,-15,?,77*,93*
COc1ccc(C2NC3=C(CCC3)C3(C#N)C4(N=C(N)C23C#N)OCCO4)cc1 (centres undefined),-19,8,9,22,17,67*,30
CC1(C)CC(=O)C=C(c2cccc(OC(=O)c3ccc(Br)cc3)c2)C1=O,3,-1,1,9,·,-10,·
C[C@@H]1CN([C@H](C)CO)C(=O)c2cc(-c3ccccc3)cnc2O[C@@H]1CN(C)C(=O)C1CCOCC1,-16,1,8,-3,·,-15,·
CCCNC(=O)c1cc(C2CCCCN2C(=O)c2ccc(C(C)C)cc2)on1 (centres undefined),0,·,-6,-7,·,5,·
CCOC(=O)C(=Cc1ccc(N(C)C)cc1)C(=O)c1ccccc1,6,·,1,15,·,4,·
O=c1[nH]c(=O)n(C2OC(CO)C(O)C2O)cc1F (centres undefined),11,-14,-11,71,-13,75*,75*
C=CCn1c(SCC(=O)c2[nH]c(C)c(C(=O)OCC)c2C)nc2scc(-c3ccc(OC)c(OC)c3)c2c1=O,56*,-1,-42,80,102*,86*,11
SMILES,CF NFkB block,LMP1 NFkB inh,KKLEB cytotox,Shn3 3UTR inh,TRPM1 prom inh,Peg3 prom inh-1,Peg3 prom inh-2
COc1ccc(CC(=O)Nc2ccc(S(=O)(=O)N(C)C3CCN(C)CC3)cc2)cc1,7,0,6,18,2,-16,·
CC(C)n1cc(CN2CCC(C(=O)Nc3cccc(-c4cccc(Cl)c4)c3)CC2)cn1,12,2,-19,18,38,111*,98*
Cc1ccc(S(=O)(=O)NCCSc2nnnn2-c2ccc(C(N)=O)cc2)cc1,-20,-7,-1,10,3,18,·
O=C(C[C@H]1C[C@H](C(=O)N2CCOCC2)[C@@]2(CCC3CCCC3)c3[nH]c4ccc(Cl)cc4c3CCN2C1=O)NCCN1CCOCC1,16,16,0,-9,16,50*,8
COc1ccc(C2CC(c3ccccc3)=NN2C(=O)COC(=O)c2ccc(Cl)nc2)cc1 (centres undefined),2,2,-5,-6,-4,-68,·
CCOC(=O)C(Cc1ccccc1)C(=O)NCc1ccccc1 (centres undefined),12,8,-9,-1,-4,4,·
COc1cc(/C=C(\C#N)C(=O)N2CCOCC2)ccc1OCc1ccccc1,-25,-7,-1,-54,-51,-177,·
COc1ccccc1CNc1nc(NCCN2CCNC2=O)c2sccc2n1,7,·,-16,1,·,10,·
O=C(O)c1ccc(N/N=C/c2ccc3c(c2)OCO3)cc1,1,65*,0,60,83*,94*,82*
NC(=O)c1ccc(N=Cc2ccc([N+](=O)[O-])s2)cc1,22,-19,-13,58,51,47,·
NC(=O)c1nsc(C(=O)N(c2ccccc2F)C(C(=O)NCc2ccccc2)c2ccc(O)cc2)c1N (centres undefined),90*,3,-54*,2,-1,75*,57*
COCCNC(=O)C1CCCN(C(=O)/C=C/c2ccccc2)CC1 (centres undefined),-32,·,6,-17,·,1,·
O=C1C(=O)c2ccccc2C([O-])=C1[n+]1ccccc1,-4,-19,15,12,14,8,·
Cc1cc(C)c2nc(NNC(=O)c3ccc(S(=O)(=O)N4CCCCC4)cc3)sc2c1,17,31,-10,11,·,55*,66*
